Most compounds without a hit are left out; they make up all but 4% or so of the library.
D1 potentiator: enhances dopamine response at the human D1 receptor; hit rate 0.036% among 360,000; potentiation, % at 10 µM; P21728; HEK293 TREx D1 cells, calcium flux, dopamine EC20 potentiation; in the data active means potentiation above about 30%; further: 0% is about no effect
Glioma ERSR ind: inducers of ER stress response in human glioma cells. U87-MG GRP78 promoter luciferase reporter, 16 h. Potency, µM, without a hit: at the highest dose activation, actives largely listed as activators. hit rate 0.02% among 420,000; active means well fitted activation curve with a large enough effect; further: potency means the concentration at half of the fitted maximal effect; series mostly up to about 76 µM; % of control where 0% means no effect; nearly all actives have a fitted effect of over 35% in size
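Stably transfected U87-MG human glioma cells carrying a GRP78-based luminescent sensor were seeded at 1000 cells/well, pin-dosed with compounds and incubated 16 h. Luciferase reagent was then added, and end-point luminescence was read after 10 min at room temperature.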
TRHR ag: agonists of human TRH receptor; P34981; TRHR cells, calcium flux fluo-8, FDSS agonist mode; activation, % at 2 µM; hit rate 0.18% among 360,000; AID 493084; further: 0% is about no effect
Target sequence (P34981 whole entry, looked up): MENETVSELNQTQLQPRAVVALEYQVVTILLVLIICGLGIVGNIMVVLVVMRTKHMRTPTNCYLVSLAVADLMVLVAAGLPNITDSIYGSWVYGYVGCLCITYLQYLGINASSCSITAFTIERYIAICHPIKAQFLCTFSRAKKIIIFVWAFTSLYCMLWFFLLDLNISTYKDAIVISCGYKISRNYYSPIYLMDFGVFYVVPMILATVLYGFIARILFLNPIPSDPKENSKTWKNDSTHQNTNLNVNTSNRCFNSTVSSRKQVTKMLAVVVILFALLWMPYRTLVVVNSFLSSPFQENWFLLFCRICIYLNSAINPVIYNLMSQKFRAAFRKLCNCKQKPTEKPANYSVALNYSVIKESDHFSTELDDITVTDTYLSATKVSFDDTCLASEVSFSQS
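Read-out: compound-evoked intracellular calcium rise in TRHR cells, fluo-8 dye, kinetic FDSS fluorescence at 1 s/cycle following a 10-cycle baseline. Cells cultured overnight before dye loading (30 min–1.5 h, RT).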
TRHR PAM: allosteric enhancers of human TRH receptor | P34981 | TRHR cells, fluo-8 calcium fluorescence, EC20 TRH enhancement | enhancement, % at 2 µM | hit rate 0.66% among 360,000; in the data active means enhancement above about 30%; further: 0% is about no effect
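Enhancer read-out: after compound pinning and an initial kinetic agonist-mode read, an EC20 of TRH (10 nM final) was injected and fluo-8 calcium signal (Ex 480/Em 530) followed at 1 s/cycle for 100 cycles in TRHR-expressing cells.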
D1 agonist: agonists of human D1 dopamine receptor. hit rate 1% among 360,000. HEK293 T-REx D1 cells, calcium flux, agonist mode. activation, % at 2 µM. P21728; further: 0% is about no effect
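Inducible HEK293 T-REx D1 cells, force-coupled to calcium signalling, were plated at 4000 cells/well with tetracycline and held overnight at 30 C. After no-wash calcium dye loading, compound-evoked calcium rise over 180 s flagged agonists.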
D1 antagonist: blocks dopamine activation of the human D1 receptor; P21728; HEK293 TREx D1 cells, calcium flux, dopamine EC80; active compounds read low; activity change, negative = inhibition, % at 10 µM; hit rate 3.2% among 360,000; AID 504652; in the data active means activity change below about -30%; further: on the % scale 0 is the no-effect control and ±100 the full control effect
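Cells carrying a force-coupled, tetracycline-inducible human D1 receptor report calcium flux. Each well gets a 10 s baseline, compound with 180 s monitoring, then an EC80 dopamine stimulus with a second 180 s kinetic read.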
* hit, by the source's call; . = not tested or not shown; ! = not confirmed by another sample. Unless noted, no stated cut-off is given here; in the data, active means activation above about 30%; inactive means the rest.

SMILES	D1 potentiator	Glioma ERSR ind	TRHR ag	TRHR PAM	D1 agonist	D1 antagonist
O=C(COC(=O)c1n[nH]c(=O)c2ccccc12)Nc1cccc(S(=O)(=O)N2CCOCC2)c1	.	-5%	.	.	.	.
COc1ccc(CC2(CO)CCN(Cc3cnn(-c4ccc(F)cc4)c3)CC2)cc1	-4	-3%	3	1	47*	-29
CC(Oc1ccc(Cl)cc1)C(=O)Nc1cccc(S(=O)(=O)N2CCCC2)c1 (stereo unspecified)	.	-7%	.	.	.	.
CCOC(=O)c1cnc2c(ccc3ccccc32)c1Cl	-2	10%	0	-8	3	-53*
Cc1ccc2nc(SCC(=O)NCc3ccc(S(N)(=O)=O)cc3)[nH]c2c1	-2	2%	0	6	14	15
CCOc1ccc(CC(=O)Nc2c(C(=O)c3ccccc3)oc3ccc(OC)cc23)cc1OCC	-4	0%	1	6	0	-9
COc1ccc(NC(=O)C(CC(=O)O)Cc2ccccc2)cc1 (stereo unspecified)	-3	1%	1	3	1	-1
CC1=C(C(=O)OCc2ccccc2)C(c2cccc3ccccc23)NC(=O)N1CCCC(=O)O (stereo unspecified)	-1	1%	0	3	1	-39*
O=C1OC(C(=O)NCc2ccccc2)Cc2ccccc21 (stereo unspecified)	-8	0%	1	2	2	6
COc1ccc(C(=O)Nc2nc3cc4c(cc3s2)OCCO4)c(OC)c1	1	1%	1	1	2	1
CCc1ccc(NC(=O)Cn2c(=O)c(CNc3ccccc3)cc3cc(OC)c(OC)cc32)cc1	-1	-3%	-1	6	13	-5
Cc1ccc(N2CCN(C(=O)c3cn(C)c4ccc(S(=O)(=O)N5CCCC5)cc4c3=O)CC2C)cc1 (stereo unspecified)	3	-2%	-1	0	0	-82*
O=C(Nc1ccccc1Sc1ccccc1)c1ccc(F)cc1	-3	-1%	0	0	2	1
CN(C)C(=O)Nc1ccc(Oc2ccc(Cl)cc2)cc1	.	-3%	.	.	.	.
NNC(=O)CNC(c1ccccc1)c1cc(Br)ccc1NC(=O)CCN1CCOCC1 (stereo unspecified)	4	-4%	-1	36*	7	0
O=S(=O)(c1ccccc1)c1nnn2c1nc(NCc1ccc(Cl)cc1)c1sccc12	-5	-3%	0	28	0	-34*
COc1cccc(COC(=O)C2CCN(S(=O)(=O)c3ccc(C)cc3)CC2)c1OC	1	-5%	0	-8	10	-38*
O=C(CSc1nc2ccccc2c(=O)n1CCCN1CCOCC1)Nc1ccccc1OC(F)F	.	-4%	.	.	.	.
COc1cc(/C=N/NC(N)=O)ccc1OC(=O)c1ccco1	-3	-3%	0	-2	4	-35*
O=C(COc1ccccc1Cl)NNC(=O)c1cc(S(=O)(=O)N2CCOCC2)ccc1N1CCCC1	-14	-4%	0	-7	1	-32*
COc1ccc(-c2ccc(C3C(C#N)=C(N)Oc4n[nH]c(C)c43)o2)cc1 (stereo unspecified)	-7	-1%	9	-4	32*	-33*
COc1ccccc1-c1nnc(SC/C(O)=C(\C#N)c2nc3ccccc3[nH]2)n1C1CCCCC1	-1	2%	0	-16	1	-34*
O=[N+]([O-])c1ccc(P(=O)(Cc2ccccc2)c2ccccc2O)cc1 (stereo unspecified)	-6	-1%	-1	4	0	-34*
Cc1nn(C)cc1C=NCCOCc1ccccc1	-6	1%	0	-4	1	-32*
CC(=O)c1ccccc1-c1ccc2c(c1)CC(CNC(=O)c1cc(C)on1)O2 (stereo unspecified)	.	1%	.	.	.	.
C=CCN(CC=C)C(=O)c1ccc(OC2CCN(C(C)=O)CC2)c(OC)c1	3	0%	0	3	4	-42*

Screening data (PubChem BioAssay)
